The record followed here is PubChem BioAssay (NCATS).

Test [1] in a line: Viability qHTS for spleen associated tyrosine kinase inhibitor (SYKi) naive MV4-11 cells (AID 1963823). Also: nearly all actives have a fitted effect of over 40% in size. The method in brief: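 Compounds were dispensed acoustically onto plates, MV4-11 cells (SYKi-naive) added at 500 per well, and plates incubated 72 hr at 37 C. CellTiter-Glo was added and luminescence measured after 10 min.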
Test [2] in a line: Viability qHTS for spleen associated tyrosine kinase inhibitor (SYKi) drug resistant MV4-11 cells (AID 1963824). Also: nearly all actives have a fitted effect of over 35% in size. The method in brief: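 SYK-inhibitor-resistant MV4-11 AML cells were seeded at 500 per well onto compound and cultured 72 hours (37 °C, 5% CO2). CellTiter-Glo was then added, and after 10 min at room temperature, luminescence gave viability.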
Test [3] in a line: Quantitative highthroughput screen to assess conditional lethalithy of NOMO1 cells grown in RPMI1640 with untreated serum (RPMI+s) (AID 1963876). Also: nearly all actives have a fitted effect of over 35% in size.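 As to Viability: 100% = DMSO wells and 0% = empty wells without cells.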 The method in brief:
(§1)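 Each medium arm—HPLM with 10% dialyzed FBS, or RPMI1640 with 5 mM glucose and 10% untreated or dialyzed FBS—was screened against an 11-point, 3-fold compound titration for 48 h at 37 °C, with CellTiter-Glo luminescence as endpoint.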

The nature of test [4]: Quantitative highthroughput screen to assess conditional lethalithy of NOMO1 cells grown in RPMI1640 with dialyzed fetal bovine serum (RPMI+ds) (AID 1963877). Also: nearly all actives have a fitted effect of over 30% in size.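 As to Viability: series mostly up to about 46 µM; 100% = DMSO control wells and 0% = empty wells.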 The method in brief: as §1
Test [5] in a line: Quantitative highthroughput screen to assess conditional lethalithy of NOMO1 cells grown in Human Plasma-Like Medium with dialyzed fetal bovine serum (HPLM+ds) (AID 1963878). Also: nearly all actives have a fitted effect of over 35% in size.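 As to Viability: 100% = DMSO wells and 0% = empty wells on each plate.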 The method in brief:
as §1

The nature of test [6]: Quantitative highthroughput screen to assess conditional lethalithy of P12 Ichikawa cells grown in Human Plasma-Like Medium with dialyzed fetal bovine serum (HPLM+ds) (AID 1963879). Also: nearly all actives have a fitted effect of over 35% in size. As to Viability: series mostly up to about 46 µM. The conditions noted are these: Potency: viability. In outline:
as §1

A short description of test [7]: Quantitative highthroughput screen to assess conditional lethalithy of P12 Ichikawa cells grown in RPMI1640 with dialyzed fetal bovine serum (RPMI+ds) (AID 1963880). Also: nearly all actives have a fitted effect of over 35% in size.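 As to Viability: 100% = DMSO wells and 0% = empty wells on each plate.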 The conditions noted are these: Potency: P12-Ichikawa viability. The method in brief: as §1
Test [8] can be described thus: Quantitative highthroughput screen to assess conditional lethalithy of P12 Ichikawa cells grown in RPMI1640 with untreated serum (RPMI+s) (AID 1963881). Also: nearly all actives have a fitted effect of over 35% in size.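 As to Viability: series mostly up to about 46 µM; 100% = DMSO wells and 0% = empty wells without cells.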 The conditions noted are these: Potency: viability. In outline: as §1
A short description of test [9]: Quantitative highthroughput screen to assess conditional lethalithy of SEM cells grown in Human Plasma-Like Medium with dialyzed fetal bovine serum (HPLM+ds) (AID 1963882). Also: nearly all actives have a fitted effect of over 35% in size. As to Viability: series mostly up to about 46 µM. In outline: as §1
A short description of test [10]: Quantitative highthroughput screen to assess conditional lethalithy of SEM cells grown in RPMI1640 with unreated serum (RPMI+s) (AID 1963883). Also: nearly all actives have a fitted effect of over 35% in size.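 As to Viability: 100% = DMSO wells and 0% = empty wells without cells.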 In outline:
as §1

The nature of test [11]: Cellular viability qHTS for adrenocortical cancer (ACC) cell line SW-13 (AID 1963989). Also: nearly all actives have a fitted effect of over 65% in size.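 As to activity (max response): cells grown in serum-free medium with ITS supplement; % is scaled to controls: 0 for no effect and ±100 for the full control effect.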 The conditions noted are these: SW-13 ACC cells viability, CellTiter-Glo, 48 h; activity (max response): stronger effect = lower value. In outline: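 Viability was read as CellTiter-Glo luminescence after 48 h compound treatment (up to 46 uM final) of SW-13 cells grown serum-free; titration curves were fit with a four-parameter logistic model to give IC50 and efficacy.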

Test [12] in a line: Cellular viability qHTS for adrenocortical cancer (ACC) cell line NCI-H295R (AID 1963990). Also: nearly all actives have a fitted effect of over 60% in size. The method in brief:
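CellTiter-Glo ATP luminescence, read 48 h after compound addition, measured viability of NCI-H295R adrenocortical cells grown serum-free with ITS. Final concentrations spanned up to 46 uM. Data normalized to DMSO and doxorubicin, fitted for IC50 and maximal response.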

The nature of test [13]: Quantitative highthroughput screen to assess conditional lethalithy of SEM cells grown in RPMI1640 with dialyzed fetal bovine serum (RPMI+ds) (AID 1963884). Also: nearly all actives have a fitted effect of over 35% in size.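 As to Viability: series mostly up to about 46 µM; 100% = DMSO control wells and 0% = empty wells without cells.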 The method in brief: as §1

Several values for one entry are separate records, joined by “and”; a condition that tells them apart may be missing. Equal entries are not always repeated. Records with an inconclusive call do not appear. A number with no mark means an inactive call. Activity calls are given as the source filed them. Calls follow the shape of the dose curve; as a rule, active = well fitted curve in the direction sought with a large enough effect; inconclusive = small, poorly fitted or top-dose-only effect, or another doubt; inactive = no such curve, though single readings can be large; an effect the other way counts as inactive or inconclusive.
Potency is read from the fitted curve at half-maximal effect.

Take `CN(CCOc1ccc(NS(C)(=O)=O)cc1)CCc1ccc(NS(C)(=O)=O)cc1`: the Potency entry in test [1], in test [2], in test [3], in test [4], in test [5] and in [6] was “inactive” each time. For the same compound, the Potency result in test [7], in test [8], in test [9], in test [10] and in test [12] was “inactive” each time. The activity (max response) in test [11] is 0.645% and 1.15%.

In the case of `CCOC(=O)Nc1ccc(NCc2ccc(F)cc2)nc1N`, the Potency is 14.8 µM (active) in test [1] and 16.6 µM (active) in [2]. Also, the Potency entry in [3], in test [4], in test [5], in [6], in test [7] and in [8] was “inactive” in each case. In addition, the Potency result in test [9], in test [13] and in test [12] was “inactive” in each case. Further, the activity (max response) in test [11] was -9.42%.

`CNC[C@H](O)c1ccc(O)c(O)c1`: the Potency entry in [1], in [2], in test [3], in test [4], in test [5] and in [6] was “inactive” throughout. Further, the Potency entry in [7], in test [8], in test [9], in [10], in [13] and in [12] was “inactive” throughout.

With `CC(C)(N)c1ccc(-c2nc3ccccc3nc2-c2ccccc2)cc1`, the Potency in [1] was 9.2 µM (active); in test [2], 14.8 µM (active); in test [3], 0.0743 µM (active); in test [4], 0.0833 µM (active); in test [5] it was 0.0235 µM (active); in test [6], 0.0235 µM (active). The Potency in [7] was 0.0743 µM (active); in test [8], 0.0935 µM (active); in [9], 0.0469 µM (active); in test [13] it was 0.0332 µM (active). In addition, in test [11], the activity (max response) was -5.56%.

For `O=C1CCC[C@@H]2[C@H]3CCC[N+]4([O-])CCC[C@@H](CN12)[C@@H]34` (some centres undefined), the Potency entry in test [1], in test [2], in test [6], in [7], in [8] and in [12] was “inactive” throughout. For the same compound, the Potency in test [3] is 8.33 µM (active); in [4], 7.43 µM (active); in test [5], 5.9 µM (active); in test [9], 6.62 µM (active); in test [10], 7.43 µM (active). Further, the activity (max response) in test [11] is -8.5%.

For `COc1cc([C@@H]2c3cc4c(cc3[C@@H](O[C@@H]3O[C@@H]5CO[C@@H](C)O[C@@H]5[C@H](O)[C@@H]3O)[C@H]3COC(=O)[C@H]23)OCO4)cc(OC)c1O`, the Potency in test [1] is 0.59 µM (active); in test [2] it was 0.525 µM (active); in [3] it was 2.09 µM (active); in [4], 2.35 µM (active); in test [5] it was 1.87 µM (active); in test [6], 0.935 µM (active). Besides, the Potency is 0.833 µM (active) in test [7]; 0.662 µM (active) in test [8]; 0.526 µM (active) in [9]; 0.132 µM (active) in test [10]; 0.166 µM (active) in test [13]; 20 µM (active) in [12].

Turning to `O=c1cc(O)c(Cl)c[nH]1`, the Potency entry in [1], in [2] and in [12] was “inactive” in each case. In addition, the Potency in test [3] is 7.43 µM (active); in test [4], 8.33 µM (active); in [5] it was 5.26 µM (active); in [6] it was 7.43 µM (active); in test [7] it was 14.8 µM (active); in test [8], 8.33 µM (active).

Turning to `C[C@@H](NCc1cc2ccccc2[nH]1)c1cccc2ccccc12`, the Potency in [1] was 6.61 µM (active); in test [2], 7.42 µM (active); in test [11], 25.1 µM (active); in test [12] it was 12.6 µM (active). Besides, the Potency entry in test [3], in test [4], in [5], in test [6], in test [7] and in [8] was “inactive” throughout.

In the case of `C[N+](C)(C)CC(=O)O`, the Potency entry in test [1], in test [2], in test [3], in test [4], in test [5] and in test [6] was “inactive” throughout. Also, the Potency result in test [7], in test [8], in [10], in [13] and in [12] was “inactive” throughout. In addition, the activity (max response) in [11] is -6.24% and 7.87%.

Take `c1cc(OCCN2CCCCC2)cc(-c2n[nH]c3ccc(-c4ncn[nH]4)cc23)c1`: the figures for the Potency in [1] and in test [2] were 0.651 µM (active) and 1.16 µM (active), respectively. In addition, the Potency result in test [3], in [4], in [5], in test [6], in test [7] and in test [8] was “inactive” each time. For the same compound, the Potency entry in [12] was “inactive”.

Consider `Cc1ccc2c(=O)c3cccc(CC(=O)O)c3oc2c1C`, for which the Potency in [1] was 2.95 µM (active); in test [2] it was 0.934 µM (active). The Potency entry in test [3], in test [4], in test [5], in [6], in test [7] and in test [8] was “inactive” each time. In addition, the Potency entry in [12] is “inactive”. The activity (max response) in test [11] was -13.4%.

Regarding `COc1cc2nccc(Oc3ccc(NC(=O)NC4CC4)c(Cl)c3)c2cc1C(N)=O`, the Potency is 0.461 µM (active) in test [1]; 1.03 µM (active) in test [2]; 26.4 µM (active) in test [3]; 23.5 µM (active) in test [4]; 18.7 µM (active) in test [5]; 18.7 µM (active) in test [6]. The Potency in test [7] and in [8] was 20.9 µM (active) each time. Besides, the activity (max response) in test [11] was 3.51%. Besides, the Potency entry in test [12] is “inactive”.

Regarding `CC1(C)CNc2cc(NC(=O)c3cccnc3NCc3ccncc3)ccc21`, the Potency in test [1] is 2.31 µM (active); in test [2], 5.17 µM (active) and 5.9 µM (active). Moreover, the Potency entry in test [3], in test [4], in test [5], in [6], in test [7] and in [8] was “inactive” in each case. For the same compound, in test [12], the Potency result is “inactive”. For the same compound, the activity (max response) in test [11] is -22.3%.

As to `Cc1cc(Nc2ncnc3ccc(-c4ccc(CNCCS(C)(=O)=O)o4)cc23)ccc1Oc1ccn2ncnc2c1`, the Potency in test [1] is 11.8 µM (active); in test [2], 11.6 µM (active) and 18.6 µM (active); in test [3] it was 0.935 µM (active); in test [4] it was 1.18 µM (active); in [5] it was 0.209 µM (active); in [6], 0.209 µM (active). Also, the Potency in [7] is 0.743 µM (active); in test [8], 1.18 µM (active); in test [9], 0.59 µM (active); in test [13], 0.332 µM (active). Also, in test [12], the Potency entry was “inactive”.

In the case of `Cc1ncc(-c2ccnc(Nc3ccc(S(C)(=O)=O)cc3)n2)n1C(C)C`, the Potency in test [1] was 1.3 µM (active) and 1.66 µM (active); in test [2], 920 nM (active) and 934 nM (active); in [3], 7.43 µM (active); in test [4] it was 5.9 µM (active); in [5], 7.43 µM (active); in [6] it was 20.9 µM (active). For the same compound, the Potency in [7] is 13.2 µM (active); in test [9], 3.72 µM (active); in [10], 3.32 µM (active); in test [13], 5.26 µM (active); in test [11], 8.91 µM (active); in test [12] it was 7.08 µM (active).
